Experimental data published in ChEMBL document CHEMBL1961873, “Compounds: GSK PKIS; Assays: Nanosyn kinase panel” (2012).

Legend:
[1] = target: Tyrosine-protein kinase CSK (Homo sapiens) (UniProt P41240); details: at 1 µM;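 note: each value is an averaged inhibition reading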
[2] = target: T1, Discoidin domain-containing receptor 2 (Homo sapiens) (UniProt Q16832); details: at 0.1 µM
T1 sequence (whole entry): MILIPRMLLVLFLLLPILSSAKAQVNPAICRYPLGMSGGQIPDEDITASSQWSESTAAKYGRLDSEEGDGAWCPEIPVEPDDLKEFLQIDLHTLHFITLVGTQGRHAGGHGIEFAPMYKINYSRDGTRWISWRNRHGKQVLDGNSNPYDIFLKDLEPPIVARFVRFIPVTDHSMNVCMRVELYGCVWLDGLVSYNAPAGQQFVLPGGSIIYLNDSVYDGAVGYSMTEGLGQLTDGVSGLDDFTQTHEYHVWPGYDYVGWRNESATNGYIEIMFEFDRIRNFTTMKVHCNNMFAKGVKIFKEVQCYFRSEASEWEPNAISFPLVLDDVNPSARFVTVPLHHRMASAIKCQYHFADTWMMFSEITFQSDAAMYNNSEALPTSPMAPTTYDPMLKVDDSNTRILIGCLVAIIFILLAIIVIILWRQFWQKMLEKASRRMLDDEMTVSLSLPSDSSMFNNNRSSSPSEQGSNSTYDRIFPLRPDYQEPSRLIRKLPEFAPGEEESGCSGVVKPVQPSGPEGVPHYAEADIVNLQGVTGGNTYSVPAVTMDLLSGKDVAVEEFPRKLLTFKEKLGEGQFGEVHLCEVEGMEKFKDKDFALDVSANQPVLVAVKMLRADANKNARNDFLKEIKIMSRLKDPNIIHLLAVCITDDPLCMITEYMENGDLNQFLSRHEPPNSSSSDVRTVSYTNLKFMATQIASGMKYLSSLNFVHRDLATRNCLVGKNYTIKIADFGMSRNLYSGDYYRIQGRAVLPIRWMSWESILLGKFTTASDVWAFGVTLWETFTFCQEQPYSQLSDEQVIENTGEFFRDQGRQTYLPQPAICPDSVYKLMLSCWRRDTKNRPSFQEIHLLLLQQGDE

[3] = target: T1, Discoidin domain-containing receptor 2 (Homo sapiens); details: at 1 µM
[4] = target: Epidermal growth factor receptor (Homo sapiens) (UniProt P00533); details: at 0.1 µM
[5] = target: Epidermal growth factor receptor (Homo sapiens) (UniProt P00533); details: at 1 µM
[6] = test system: Epidermal growth factor receptor (Homo sapiens), P00533 [L858R]; details: at 0.1 µM
[7] = test system: Epidermal growth factor receptor (Homo sapiens), P00533 [L858R]; details: at 1 µM
[8] = test system: Epidermal growth factor receptor (Homo sapiens), P00533 [L861Q]; details: at 0.1 µM
[9] = test system: Epidermal growth factor receptor (Homo sapiens), P00533 [L861Q]; details: at 1 µM
[10] = test system: Epidermal growth factor receptor (Homo sapiens), P00533 [T790M]; details: at 0.1 µM
[11] = test system: Epidermal growth factor receptor (Homo sapiens), P00533 [T790M]; details: at 1 µM
[12] = test system: Epidermal growth factor receptor (Homo sapiens), P00533 [L858R,T790M]; details: at 0.1 µM
[13] = test system: Epidermal growth factor receptor (Homo sapiens), P00533 [L858R,T790M]; details: at 1 µM
[14] = target: Ephrin type-A receptor 2 (Homo sapiens) (UniProt P29317); details: at 0.1 µM
[15] = target: Ephrin type-A receptor 2 (Homo sapiens) (UniProt P29317); details: at 1 µM
[16] = target: T2, Ephrin type-A receptor 3 (Homo sapiens) (UniProt P29320); details: at 0.1 µM
T2 sequence (whole entry): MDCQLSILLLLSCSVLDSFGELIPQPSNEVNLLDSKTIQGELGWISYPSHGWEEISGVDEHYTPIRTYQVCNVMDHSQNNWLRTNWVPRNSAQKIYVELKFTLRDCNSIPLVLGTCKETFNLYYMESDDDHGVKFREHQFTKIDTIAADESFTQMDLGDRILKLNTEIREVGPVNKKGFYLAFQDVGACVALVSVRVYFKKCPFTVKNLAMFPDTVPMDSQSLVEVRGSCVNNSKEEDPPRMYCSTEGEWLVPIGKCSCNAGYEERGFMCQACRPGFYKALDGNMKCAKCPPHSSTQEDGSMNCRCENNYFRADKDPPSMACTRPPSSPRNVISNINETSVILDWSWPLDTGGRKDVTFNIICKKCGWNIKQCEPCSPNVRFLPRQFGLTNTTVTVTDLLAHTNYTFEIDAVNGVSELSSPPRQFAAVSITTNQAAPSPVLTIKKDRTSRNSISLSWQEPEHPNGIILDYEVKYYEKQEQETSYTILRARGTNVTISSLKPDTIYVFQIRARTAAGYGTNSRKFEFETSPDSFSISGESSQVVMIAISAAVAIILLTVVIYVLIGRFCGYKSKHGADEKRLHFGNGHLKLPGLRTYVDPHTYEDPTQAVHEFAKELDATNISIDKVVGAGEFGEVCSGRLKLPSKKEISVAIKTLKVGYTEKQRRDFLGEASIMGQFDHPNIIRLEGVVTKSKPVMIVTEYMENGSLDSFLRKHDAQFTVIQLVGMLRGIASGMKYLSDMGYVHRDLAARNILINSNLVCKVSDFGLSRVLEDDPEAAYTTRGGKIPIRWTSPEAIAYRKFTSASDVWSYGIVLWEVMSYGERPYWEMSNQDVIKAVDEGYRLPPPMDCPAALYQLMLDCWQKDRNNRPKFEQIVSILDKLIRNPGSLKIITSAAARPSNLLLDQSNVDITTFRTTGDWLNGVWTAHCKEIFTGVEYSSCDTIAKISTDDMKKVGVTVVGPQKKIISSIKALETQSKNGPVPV

[17] = target: T2, Ephrin type-A receptor 3 (Homo sapiens); details: at 1 µM
[18] = target: Ephrin type-A receptor 4 (Homo sapiens) (UniProt P54764); details: at 0.1 µM
[19] = target: Ephrin type-A receptor 4 (Homo sapiens) (UniProt P54764); details: at 1 µM
[20] = target: T3, Ephrin type-B receptor 2 (Homo sapiens) (UniProt P29323); details: at 0.1 µM;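 note: reported as mean inhibition of EPHB2, from the GSK PKIS dataset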
T3 sequence (whole entry): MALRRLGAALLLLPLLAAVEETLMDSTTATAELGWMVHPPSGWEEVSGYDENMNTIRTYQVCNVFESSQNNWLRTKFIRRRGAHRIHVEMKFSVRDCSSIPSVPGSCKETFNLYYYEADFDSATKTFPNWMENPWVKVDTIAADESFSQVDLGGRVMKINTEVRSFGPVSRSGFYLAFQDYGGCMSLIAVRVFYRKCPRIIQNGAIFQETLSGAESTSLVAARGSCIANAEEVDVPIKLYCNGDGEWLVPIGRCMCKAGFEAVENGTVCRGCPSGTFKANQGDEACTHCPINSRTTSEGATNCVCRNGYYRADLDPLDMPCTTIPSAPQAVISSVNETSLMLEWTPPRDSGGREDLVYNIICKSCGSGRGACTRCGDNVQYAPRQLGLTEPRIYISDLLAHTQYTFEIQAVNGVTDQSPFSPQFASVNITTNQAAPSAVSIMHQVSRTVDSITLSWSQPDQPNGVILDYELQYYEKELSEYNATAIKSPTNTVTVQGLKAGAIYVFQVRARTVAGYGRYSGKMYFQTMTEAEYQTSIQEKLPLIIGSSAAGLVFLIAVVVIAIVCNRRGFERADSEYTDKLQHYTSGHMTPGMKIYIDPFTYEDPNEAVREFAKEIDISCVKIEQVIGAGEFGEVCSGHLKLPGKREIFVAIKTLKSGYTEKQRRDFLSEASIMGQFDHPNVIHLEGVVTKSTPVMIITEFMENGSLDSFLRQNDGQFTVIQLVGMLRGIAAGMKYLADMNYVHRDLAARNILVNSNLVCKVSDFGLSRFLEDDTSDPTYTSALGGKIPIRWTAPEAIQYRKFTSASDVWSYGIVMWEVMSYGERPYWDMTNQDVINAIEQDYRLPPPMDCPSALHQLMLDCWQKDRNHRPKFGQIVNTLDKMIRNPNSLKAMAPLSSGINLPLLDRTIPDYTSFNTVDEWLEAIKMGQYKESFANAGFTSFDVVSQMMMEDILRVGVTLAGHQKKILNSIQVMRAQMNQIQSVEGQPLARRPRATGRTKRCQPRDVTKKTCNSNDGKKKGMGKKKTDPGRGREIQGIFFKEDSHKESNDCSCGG

Sequence of Epidermal growth factor receptor (Homo sapiens), P00533 [L858R] (P00533 whole entry L858R): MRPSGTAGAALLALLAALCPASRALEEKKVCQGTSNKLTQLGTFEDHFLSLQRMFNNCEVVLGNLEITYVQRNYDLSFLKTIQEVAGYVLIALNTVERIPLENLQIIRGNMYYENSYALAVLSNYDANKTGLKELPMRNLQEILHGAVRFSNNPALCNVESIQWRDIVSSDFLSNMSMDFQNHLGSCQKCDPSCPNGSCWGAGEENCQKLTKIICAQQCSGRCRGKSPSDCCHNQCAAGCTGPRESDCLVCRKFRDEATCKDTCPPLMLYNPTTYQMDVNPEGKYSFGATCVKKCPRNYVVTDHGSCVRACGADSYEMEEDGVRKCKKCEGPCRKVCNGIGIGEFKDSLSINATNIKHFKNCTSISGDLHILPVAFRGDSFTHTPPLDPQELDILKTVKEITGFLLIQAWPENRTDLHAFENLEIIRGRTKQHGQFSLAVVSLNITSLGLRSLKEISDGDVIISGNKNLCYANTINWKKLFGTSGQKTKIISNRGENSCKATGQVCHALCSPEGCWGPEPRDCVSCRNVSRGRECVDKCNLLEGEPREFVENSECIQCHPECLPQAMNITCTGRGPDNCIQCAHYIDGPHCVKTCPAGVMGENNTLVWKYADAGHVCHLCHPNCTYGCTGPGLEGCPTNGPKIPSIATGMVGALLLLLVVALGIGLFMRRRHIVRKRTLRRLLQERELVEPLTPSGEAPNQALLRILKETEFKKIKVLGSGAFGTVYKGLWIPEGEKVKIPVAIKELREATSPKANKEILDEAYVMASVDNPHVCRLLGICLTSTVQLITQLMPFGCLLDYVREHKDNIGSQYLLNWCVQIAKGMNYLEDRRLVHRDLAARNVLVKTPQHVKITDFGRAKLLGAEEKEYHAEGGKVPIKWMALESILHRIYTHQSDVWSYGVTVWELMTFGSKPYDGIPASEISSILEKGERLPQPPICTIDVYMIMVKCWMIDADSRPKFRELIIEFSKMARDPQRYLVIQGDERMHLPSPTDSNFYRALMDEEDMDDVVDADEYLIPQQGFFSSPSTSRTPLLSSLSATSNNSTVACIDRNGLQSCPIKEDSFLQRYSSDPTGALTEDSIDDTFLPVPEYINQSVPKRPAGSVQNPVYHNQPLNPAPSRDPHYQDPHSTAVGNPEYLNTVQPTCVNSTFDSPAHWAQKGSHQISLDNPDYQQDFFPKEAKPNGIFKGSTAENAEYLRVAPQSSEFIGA
Sequence of Ephrin type-A receptor 4 (Homo sapiens) (P54764 whole entry): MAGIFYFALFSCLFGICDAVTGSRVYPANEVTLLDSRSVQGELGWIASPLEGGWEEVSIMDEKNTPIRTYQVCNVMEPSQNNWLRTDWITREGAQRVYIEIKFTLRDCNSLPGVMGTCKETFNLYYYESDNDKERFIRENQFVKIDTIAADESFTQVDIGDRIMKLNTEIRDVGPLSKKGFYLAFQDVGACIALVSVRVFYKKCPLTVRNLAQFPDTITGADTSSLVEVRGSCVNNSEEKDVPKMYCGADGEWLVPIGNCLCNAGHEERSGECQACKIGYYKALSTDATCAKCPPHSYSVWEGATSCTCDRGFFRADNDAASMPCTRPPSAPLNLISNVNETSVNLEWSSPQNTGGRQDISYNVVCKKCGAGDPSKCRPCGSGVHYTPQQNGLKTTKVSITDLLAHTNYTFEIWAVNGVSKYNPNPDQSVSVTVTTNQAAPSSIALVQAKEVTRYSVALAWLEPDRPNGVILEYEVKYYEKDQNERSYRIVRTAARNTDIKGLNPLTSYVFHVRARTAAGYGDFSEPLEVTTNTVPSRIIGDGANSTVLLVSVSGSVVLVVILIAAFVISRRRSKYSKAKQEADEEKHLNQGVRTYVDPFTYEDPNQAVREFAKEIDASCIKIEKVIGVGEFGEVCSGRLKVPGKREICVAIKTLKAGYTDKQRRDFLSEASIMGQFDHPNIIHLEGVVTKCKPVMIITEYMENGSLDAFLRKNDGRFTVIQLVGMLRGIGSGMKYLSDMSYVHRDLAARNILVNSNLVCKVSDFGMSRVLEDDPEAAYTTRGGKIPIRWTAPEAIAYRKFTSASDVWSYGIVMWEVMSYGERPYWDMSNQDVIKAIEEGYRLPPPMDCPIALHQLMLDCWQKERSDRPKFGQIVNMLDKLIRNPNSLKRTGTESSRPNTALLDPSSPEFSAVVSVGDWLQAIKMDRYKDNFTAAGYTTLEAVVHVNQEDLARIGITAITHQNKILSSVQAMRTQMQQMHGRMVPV
Sequence of Epidermal growth factor receptor (Homo sapiens), P00533 [L861Q] (P00533 whole entry L861Q): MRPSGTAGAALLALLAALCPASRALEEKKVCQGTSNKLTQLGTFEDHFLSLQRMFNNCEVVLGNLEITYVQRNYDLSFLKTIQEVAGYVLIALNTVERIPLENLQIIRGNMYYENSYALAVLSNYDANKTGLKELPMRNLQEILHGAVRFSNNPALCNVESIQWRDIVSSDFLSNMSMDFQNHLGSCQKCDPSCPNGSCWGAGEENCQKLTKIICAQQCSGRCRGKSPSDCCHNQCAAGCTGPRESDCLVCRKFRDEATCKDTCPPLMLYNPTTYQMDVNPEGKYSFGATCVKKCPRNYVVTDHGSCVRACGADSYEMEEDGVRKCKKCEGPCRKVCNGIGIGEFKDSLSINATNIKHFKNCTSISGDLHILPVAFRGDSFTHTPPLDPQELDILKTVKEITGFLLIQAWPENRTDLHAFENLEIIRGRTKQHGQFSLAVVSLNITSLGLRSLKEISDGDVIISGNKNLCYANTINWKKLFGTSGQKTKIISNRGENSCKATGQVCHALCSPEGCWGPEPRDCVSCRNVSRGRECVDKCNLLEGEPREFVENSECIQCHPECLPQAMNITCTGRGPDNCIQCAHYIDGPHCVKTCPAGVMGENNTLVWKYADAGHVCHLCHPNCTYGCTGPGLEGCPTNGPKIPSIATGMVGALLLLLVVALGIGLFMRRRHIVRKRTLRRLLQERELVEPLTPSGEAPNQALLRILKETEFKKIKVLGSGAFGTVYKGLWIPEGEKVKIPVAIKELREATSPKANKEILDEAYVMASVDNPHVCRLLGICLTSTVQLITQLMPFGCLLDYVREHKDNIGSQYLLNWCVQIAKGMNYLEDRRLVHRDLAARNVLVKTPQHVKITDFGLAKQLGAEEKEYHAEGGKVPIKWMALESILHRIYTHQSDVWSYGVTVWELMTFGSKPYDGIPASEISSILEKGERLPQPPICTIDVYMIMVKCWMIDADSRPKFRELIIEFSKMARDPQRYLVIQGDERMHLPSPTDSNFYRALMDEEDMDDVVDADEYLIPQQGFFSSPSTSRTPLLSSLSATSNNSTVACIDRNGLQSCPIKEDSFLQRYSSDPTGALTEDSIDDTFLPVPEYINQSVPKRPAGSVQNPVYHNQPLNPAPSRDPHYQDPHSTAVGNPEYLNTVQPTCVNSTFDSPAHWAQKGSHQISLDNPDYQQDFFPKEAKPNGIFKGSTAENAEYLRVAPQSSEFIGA
Sequence of Epidermal growth factor receptor (Homo sapiens) (P00533 whole entry): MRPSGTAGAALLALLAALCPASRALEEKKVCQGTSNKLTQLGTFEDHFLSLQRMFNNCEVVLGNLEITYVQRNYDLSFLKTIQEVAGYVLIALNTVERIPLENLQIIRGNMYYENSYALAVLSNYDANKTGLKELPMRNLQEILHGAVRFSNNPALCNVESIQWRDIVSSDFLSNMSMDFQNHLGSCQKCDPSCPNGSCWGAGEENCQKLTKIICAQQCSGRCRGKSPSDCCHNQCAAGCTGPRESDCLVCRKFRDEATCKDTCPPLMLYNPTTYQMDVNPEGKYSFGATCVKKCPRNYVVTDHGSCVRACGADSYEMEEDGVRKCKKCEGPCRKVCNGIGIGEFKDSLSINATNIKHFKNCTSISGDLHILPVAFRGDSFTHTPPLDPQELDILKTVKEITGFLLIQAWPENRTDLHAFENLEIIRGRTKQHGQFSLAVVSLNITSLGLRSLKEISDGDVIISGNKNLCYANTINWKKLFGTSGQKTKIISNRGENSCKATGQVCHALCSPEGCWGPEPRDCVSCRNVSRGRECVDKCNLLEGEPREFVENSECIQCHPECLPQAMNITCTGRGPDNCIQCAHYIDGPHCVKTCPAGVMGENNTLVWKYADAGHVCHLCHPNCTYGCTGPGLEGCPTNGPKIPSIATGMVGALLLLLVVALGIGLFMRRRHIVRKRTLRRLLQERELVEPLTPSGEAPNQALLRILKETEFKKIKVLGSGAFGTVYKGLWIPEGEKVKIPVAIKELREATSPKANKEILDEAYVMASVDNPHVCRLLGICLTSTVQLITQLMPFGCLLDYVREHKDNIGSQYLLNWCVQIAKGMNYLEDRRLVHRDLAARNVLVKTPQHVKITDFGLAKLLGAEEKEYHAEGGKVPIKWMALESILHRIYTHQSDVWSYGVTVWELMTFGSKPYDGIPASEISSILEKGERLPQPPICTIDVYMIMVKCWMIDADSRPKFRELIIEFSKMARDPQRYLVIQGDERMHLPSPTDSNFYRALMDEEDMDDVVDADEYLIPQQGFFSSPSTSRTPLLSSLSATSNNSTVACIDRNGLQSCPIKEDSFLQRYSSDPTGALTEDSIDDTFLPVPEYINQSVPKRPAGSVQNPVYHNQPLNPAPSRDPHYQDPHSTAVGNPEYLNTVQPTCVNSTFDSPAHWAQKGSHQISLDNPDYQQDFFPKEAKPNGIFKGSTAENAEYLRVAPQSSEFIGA
Sequence of Tyrosine-protein kinase CSK (Homo sapiens) (P41240 2-450 limits assumed): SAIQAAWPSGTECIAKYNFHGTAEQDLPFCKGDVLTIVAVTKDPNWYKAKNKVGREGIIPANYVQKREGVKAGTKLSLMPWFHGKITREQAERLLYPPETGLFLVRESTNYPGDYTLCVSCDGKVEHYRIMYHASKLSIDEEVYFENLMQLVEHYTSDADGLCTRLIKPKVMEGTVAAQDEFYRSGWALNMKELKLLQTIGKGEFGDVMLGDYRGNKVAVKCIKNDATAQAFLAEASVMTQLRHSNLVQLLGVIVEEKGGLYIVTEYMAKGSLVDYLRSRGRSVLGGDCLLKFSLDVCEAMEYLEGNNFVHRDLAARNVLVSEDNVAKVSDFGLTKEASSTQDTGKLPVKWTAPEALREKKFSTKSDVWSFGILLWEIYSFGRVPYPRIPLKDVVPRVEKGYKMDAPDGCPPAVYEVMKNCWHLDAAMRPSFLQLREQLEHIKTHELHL

Compound | inhibition [1] [%] | inhibition [2] [%] | inhibition [3] [%] | inhibition [4] [%] | inhibition [5] [%] | inhibition [6] [%] | inhibition [7] [%] | inhibition [8] [%] | inhibition [9] [%] | inhibition [10] [%] | inhibition [11] [%] | inhibition [12] [%] | inhibition [13] [%] | inhibition [14] [%] | inhibition [15] [%] | inhibition [16] [%] | inhibition [17] [%] | inhibition [18] [%] | inhibition [19] [%] | inhibition [20] [%]
COC(=O)Nc1nc2cc(Oc3ccc(NC(=O)Nc4cccc(Br)c4)cc3)ccc2[nH]1 | 3.27 | 98.2 | 93.7 | 1.74 | 3.19 | 5.58 | 5.33 | 3.01 | 4.1 | 2.15 | 2.61 | -0.2 | -0.25 | 28.1 | 55.2 | 13 | 12.4 | 52.1 | 76.9 | 56.7
Cc1ccc2c(-c3ccnc(Nc4cccc(C(F)(F)F)c4)n3)c(-c3ccccc3)nn2n1 | 11.4 | 6.32 | 47.4 | 28.9 | 70.3 | 82.3 | 94.8 | 48.2 | 88.2 | 10.9 | 57.7 | 35.2 | 87.6 | 0.69 | 4.04 | 5.98 | 15.1 | 8.59 | 33.9 | 17.6
Cc1ccc(O)cc1Nc1ccnc2ccc(S(C)(=O)=O)cc12 | 94.2 | 59.8 | 79.7 | 12.7 | 36.6 | 19.7 | 72.1 | 8.5 | 31.9 | 3.11 | 7.86 | 4.88 | 5.18 | 91.3 | 95.7 | 92.2 | 81.5 | 89.3 | 93.5 | 83.6
C[C@@H](Oc1cc(-n2cnc3ccc(OC[C@@H](O)CO)cc32)sc1C(N)=O)c1ccccc1Cl | -0.52 | 0.32 | 0.79 | -0.06 | 2.04 | -2.48 | 1.14 | -1.31 | -2.45 | -3.45 | -1.48 | -1.15 | -0.33 | -4.23 | -4.51 | -2.37 | 1.69 | -2.22 | -0.2 | -0.2
CS(=O)(=O)CCNCc1nc(-c2ccc3ncnc(Nc4ccc(OCc5cccc(C(F)(F)F)c5)cc4)c3c2)cs1 | 2.7 | 5.44 | 5.59 | 14.6 | 64 | 8.86 | 43.9 | 11.5 | 34.8 | -1.75 | -0.12 | -2.33 | -3.57 | 1.44 | 0.05 | 2.99 | 3.51 | 0.66 | 7.07 | 0.86
CC(C)c1ccc2c(c1)NC(=O)/C2=N/Nc1ccc(S(N)(=O)=O)cc1 | 0.99 | 0.55 | 0.19 | 1.14 | 2.18 | -0.18 | -0.39 | -0.48 | -2.09 | -1.03 | -1.35 | -0.97 | -2.16 | -2 | -1.68 | -0.36 | 1.64 | 3.01 | 5.06 | 0.18
